This is an account of results in the supplement of paper PMC10477191.

The structures appear in SMILES notation. ± gives the standard deviation of the averaged measurements.

This assay concerns Drosophila ezoana antennal basiconic sensillum ab7. The experiment in a line: odor-evoked OSN spike response (post minus pre-stimulus); higher = stronger neuronal excitation. Particulars: odor dilution: 10^-4. As for the experimental part:
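Single sensillum recordings from antennal basiconic sensilla of D. ezoana. A 500 ms pulse of odorant (10^-4 in mineral oil or DMSO) was delivered; the response is the change in action potential frequency between the 1 s pre- and post-stimulus windows (spikes/s).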
Turning to `CCCCC(C)O` (centres undefined) [2-hexanol], the “odor-evoked OSN spike response” value amounted to 56.1 ± 29 spikes/s.
For `CCCCCCCC(C)=O` [2-nonanone], the “odor-evoked OSN spike response” value is 66.8 ± 40 spikes/s.
Next, `CCOC(=O)C(C)O` (centres undefined) [Ethyl lactate]: 60.2 ± 36 spikes/s; `C=CC(O)CCCCC` (centres undefined) [1-octen-3-ol]: 107 ± 43 spikes/s.
With `CCCCCC(C)=O` [2-heptanone], the “odor-evoked OSN spike response” value was 138 ± 39 spikes/s.
Take `CCCC(=O)CC` [3-hexanone]: the “odor-evoked OSN spike response” value was 53.1 ± 33 spikes/s.
`CCCCCCO` [1-hexanol]: the “odor-evoked OSN spike response” value was found to be 53.6 ± 33 spikes/s.
On to `CCCCCOC(C)=O` [pentyl acetate], for which the “odor-evoked OSN spike response” value came to 59.2 ± 30 spikes/s.
As to `CCCCCCCC(C)O` (centres undefined) [2-nonanol], the “odor-evoked OSN spike response” value came to 52.3 ± 32 spikes/s.
On to `CC(=O)CCC=C(C)C` [6-methyl-5-hepten-2-one], for which the “odor-evoked OSN spike response” value is 140 ± 40 spikes/s.
Under `CCOC(=O)CC(C)O` (centres undefined) [Ethyl-3-hydroxybutyrate] stands 80.1 ± 47 spikes/s.
Take `CCCCCC(=O)OCC` [ethyl hexanoate]: the “odor-evoked OSN spike response” value came to 74.4 ± 40 spikes/s.
Regarding `CCCCC(C)=O` [2-hexanone], the “odor-evoked OSN spike response” value worked out at 50.2 ± 29 spikes/s.
`C[C@H]1CCC[C@@]2(C)CCCC[C@]12O` [geosmin]: the “odor-evoked OSN spike response” value was found to be 3.51 ± 21 spikes/s.
